Source: PubChem BioAssay (Broad Institute)
A selection: hits, their analogues and other compounds. The true share with any hit is near 0.58%.
Vc quorum ag-1: induces V. cholerae light production without autoinducers. V. cholerae BH1578 lux reporter, luminescence, 6 h. activation, % at 18.7 µM. actives 0.16% (n = 350,000). AID 588436; in the data active = activation mostly above about 9.7%, no sharp cut-off
BioA inh-1: inhibitors of Mycobacterium tuberculosis BioA enzyme | purified M. tuberculosis BioA enzyme, plate reader | actives 0.096% (n = 360,000) | inhibition, % at 9.99 µM; in the data active = inhibition above about 40%
Yp Topo-I inh: inhibitors of Yersinia pestis topoisomerase I; activity, % at 10 µM; Y. pestis Topo-I cleavage product accumulation, plate reader; actives 0.064% (n = 360,000); in the data active = activity above about 50%, passing the limit was not always enough
TcdB inh: blocks C. difficile toxin B glycohydrolase activity; TcdB glycohydrolase enzymatic assay, plate reader; AID 652162; actives 0.24% (n = 350,000); inhibition, % at 9.99 µM; in the data active = inhibition above about 10%
FadD28 binding: blocks FadD28 binding to the bisubstrate probe | fluorescence polarization | inhibition, % at 12.5 µM | actives 0.22% (n = 360,000); in the data active = inhibition above about 8.5%, passing the limit was not always enough
Vc quorum ag-2: induces V. cholerae light production without autoinducers. 620 tested, under 10 active. V. cholerae BH1578 lux reporter, luminescence, 6 h. shares compounds with Vc quorum ag-1. activation, % at 50 µM. AID 602243
BioA inh-2: Mtb BioA enzyme inhibition; shares compounds with BioA inh-1; purified BioA enzyme, plate reader, dose response; max activity, %; 310 tested, under 10 active; AID 651679;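 also: top concentration of the dilution series was 10 µM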
HepG2 tox 2: cytotoxicity in HepG2 cells. shares compounds with BioA inh-1. plate reader. max activity, %. 310 tested, under 10 active
NIH3T3 tox 5: NIH3T3 viability loss; shares compounds with BioA inh-1; NIH3T3 cytotoxicity, plate reader; activity change, negative = cytotoxicity, % at 26 µM; 310 tested, under 10 active
Numbers without * were called inactive; i = inactive; . = no result shown; [ ] = remark or other dose. Unless noted, no rule for the calls is given here.

SMILES	Vc quorum ag-1	BioA inh-1	Yp Topo-I inh	TcdB inh	FadD28 binding	BioA inh-2	HepG2 tox 2	NIH3T3 tox 5	others
COc1cccc(-n2sc3c(c2=S)-c2cc(OC)ccc2NC3(C)C)c1	i	0.7	-0.2	.	0.3	.	.	.
Nn1c(SCCOc2ccccc2)nnc1-c1cccnc1	i	73.7*	1.7	0.6	0.2	3.4	-7.6	-4.9
Nn1c(SCc2nc3ccccc3[nH]2)nnc1-c1cccnc1	i	59.4*	8.9	.	-6.2	-7.8	-6.3	0.6
O=C(Nc1ncc2c(n1)CC(c1ccco1)CC2=O)c1ccccc1 (stereo not given)	-0.6	59.8*	2.6	.	-0.2	-9.0	-14.0	-7.2
CC1CN(C(=O)Nc2ccc3snnc3c2)c2ccccc21 (stereo not given)	i	62.9*	1.9	3.2	-4.4	-6.8	16.9	-1.1
N#CCCN(C(=O)COC(=O)c1ccc2c(c1)OCO2)c1ccccc1	i	-1.3	-1.6	0.6	-0.8	.	.	.
CC1(C(=O)NCc2ccc(F)c(F)c2)Cc2c(-c3cccc(C(N)=O)c3)ccnc2O1 (stereo not given)	-0.3	61.7*	10.0	0.7	-3.6	20.2	13.8	-1.3
CC(=O)N1CC[C@@H]2[C@@H](CO)N(C)c3ccc(-c4cccc(F)c4)cc3[C@@H]21	.	56.4*	.	7.2	.	3.2	i	-4.4
COc1ccc(-c2ccc3c(c2)[C@H]2[C@H](CCN2C(=O)Cc2cccnc2)[C@H](CO)N3C)cc1	.	43.3*	.	6.4	.	5.0	i	-15.0
C[C@@H]1CN([C@@H](C)CO)C(=O)c2cc(-c3ccccc3)cnc2O[C@H]1CN(C)C(=O)c1ccccn1	.	4.0	.	0.0	.	.	.	.
CN1c2ccc(-c3cccc(F)c3)cc2[C@@H]2[C@@H](CCN2C(=O)c2ccncc2)[C@H]1CO	.	50.0*	.	.	.	5.6	i	-2.8[23.5 µM]
CN1c2ccc(-c3ccccc3)cc2[C@H]2[C@H](CCN2C(=O)c2ccccc2F)[C@H]1CO	.	46.4*	.	0.9	.	-5.1	i	-9.2[23.5 µM]
COc1ccc2nc(SC(C)C(=O)NCC(=O)Nc3ccc(F)c(F)c3F)[nH]c2c1 (stereo not given)	14.3	1.1	-9.3	2.0	-2.5	.	.	.	Vc quorum ag-2=0.0
O=[N+]([O-])c1cccc(CN2CCN(c3cccc4[nH]ccc34)CC2)c1	0.6	0.6	-7.9	5.0	-2.2	.	.	.
CC1=C(C#N)C(c2cccnc2)C2=C(CC(c3ccc(Cl)cc3)CC2=O)N1 (stereo not given)	0.4	62.7*	4.2	.	-9.9	-5.9	13.7	-2.8
O=C(NC1CC1)c1cccc(Nc2ccc(-c3ccc4c(c3)OCCO4)nn2)c1	-0.5	-1.7	3.2	.	-1.7	.	.	.
CN(c1ccc(C(=O)NCCSCc2ccc(Cl)cc2)cc1)S(=O)(=O)c1ccccc1	-0.6	.	-5.0	-5.8	2.8	.	.	.
Cc1nn(CCC(=O)O)c2nc(-c3cccnc3)cc(C(F)(F)F)c12	-0.3	47.7*	-6.6	.	-1.4	7.1	10.4	-0.5
C[C@H](CO)N1C[C@H](C)[C@H](CN(C)S(C)(=O)=O)Oc2c(NC(=O)c3cnccn3)cccc2C1=O	.	-0.5	.	1.3	.	.	.	.
CCCOc1cccc(C2C(C(=O)c3cc4ccccc4o3)=C(O)C(=O)N2c2cc(C)on2)c1 (stereo not given)	i	-1.3	2.7	0.2	-1.9	.	.	.
Nn1c(SC/C=C/c2ccccc2)nnc1-c1cccnc1	i	109.2*	2.4	.	-0.9	4.3	-10.8	11.5
Clc1ccc(-c2cnc(Oc3ccccc3)nc2)cc1	2.2	.	6.7	.	-3.3	.	.	.
COC(=O)[C@@H]1[C@@H](CO)[C@@H]2Cn3c(ccc(-c4ccccc4OC)c3=O)[C@@H]2N1C(=O)c1cccnc1	.	-2.4	.	-0.6	.	.	.	.
CC(C)Cn1nc(NC(=O)c2ccco2)c2cc3ccccc3nc21	-0.4	.	1.6	2.8	-2.1	.	.	.
C[C@H]1CN([C@@H](C)CO)C(=O)c2cccc(NS(=O)(=O)c3ccccc3)c2O[C@H]1CN(C)C(=O)Nc1ccc(C(F)(F)F)cc1	.	1.6	.	-0.1	.	.	.	.
SMILES	Vc quorum ag-1	BioA inh-1	Yp Topo-I inh	TcdB inh	FadD28 binding	BioA inh-2	HepG2 tox 2	NIH3T3 tox 5	others
CC(=O)Nc1cccc(Oc2ncnc3scc(-c4ccccc4)c23)c1	-0.2	2.3	22.5	.	-8.3	.	.	.
O=C(C[C@@H]1C[C@@H]2c3cc(NC(=O)c4cccnc4)ccc3O[C@@H]2[C@@H](CO)O1)NCc1cccc(F)c1	.	50.6*	.	-0.6	.	-8.0	i	1.3[23.5 µM]
COc1cc(C(=O)Nc2ccc(OCC(=O)N3CCOCC3)cc2C)cc(OC)c1OC	-4.0	-1.6	-8.3	2.0	-0.8	.	.	.
O=C(C[C@@H]1C[C@@H]2c3cc(NC(=O)c4cccnc4)ccc3O[C@@H]2[C@@H](CO)O1)NCc1cccnc1	.	41.5*	.	-0.5	.	-6.9	i	-5.0
CC(=O)Nc1ccc2nc(-c3cccnc3)[nH]c2c1	75.4*	55.9*	0.9	.	1.2	-5.5	6.9	2.6	Vc quorum ag-2=1.9
O=C(Nc1ccc2c(c1)[C@H]1C[C@@H](CC(=O)N3CCc4ccccc4C3)O[C@H](CO)[C@H]1O2)c1cccnc1	.	55.0*	.	-0.2	.	-3.7	i	-6.7
O=C(C[C@H]1C[C@H]2c3cc(NC(=O)c4cccnc4)ccc3O[C@H]2[C@H](CO)O1)NCc1ccccn1	.	40.4*	.	0.5	.	-2.5	i	-5.6
O=C(C[n+]1cc(-c2ccc(Cl)cc2)n2c1CCC2)N1c2ccccc2Sc2ccccc21	i	61.1*	2.4	.	-2.0	-6.1	-11.3	0.1
CCn1nc(NC(=O)c2ccco2)c2cc3ccccc3nc21	39.7*	4.9	2.0	.	-3.2	.	.	.	Vc quorum ag-2=216.2
CN(C)S(=O)(=O)c1cccc(NC(=O)COC(=O)c2ccc(Br)o2)c1	14.3	1.4	4.2	.	0.3	.	.	.	Vc quorum ag-2=-0.2
O=C(C[C@@H]1C[C@@H]2c3cc(NC(=O)c4cccnc4)ccc3O[C@@H]2[C@H](CO)O1)NCc1ccccn1	.	33.5	.	0.9	.	.	.	.
CCCN1[C@@H]2c3ccc(-c4ccccc4)c(=O)n3C[C@@H]2[C@@H](CO)[C@@H]1C(=O)OC	.	-1.1	.	-0.9	.	.	.	.
CC1(C)Nc2ccc(O)cc2-c2c1ssc2=S	24.7	.	-21.1	.	1.4	.	.	.	Vc quorum ag-2=0.4
Cc1ccc(C(=O)OCC(=O)NCC(F)(F)F)cc1C	21.5	.	-4.1	1.9	-3.8	.	.	.	Vc quorum ag-2=152.9
CCC(=O)N1CC[C@@H]2[C@H]1c1cc(-c3cccc(F)c3)ccc1N(C)[C@H]2CO	.	42.2*	.	.	.	-4.8	i	-1.8
CC(C)CCOc1cccc(OCC(=O)N(C)C2CCS(=O)(=O)C2)c1 (stereo not given)	6.6	-0.3	16.8	.	-1.6	.	.	.	Vc quorum ag-2=2.1
Cn1c(=O)c(=O)n(C)c2cc(S(=O)(=O)N3CCCC3C(=O)NCc3ccco3)ccc21 (stereo not given)	i	-0.1	-1.7	0.0	-2.9	.	.	.
